# Data published in PubChem BioAssay (Tox21).
# Results filed as inconclusive are left out. Where a call stands in place of a potency, no number is given. The source made the active and inactive calls. Unless noted, calls follow the shape of the dose curve; as a rule, active = well fitted curve in the direction sought with a large enough effect in the repeat runs; inconclusive = weak or mixed curves; inactive = no such curve, though single readings can be large; an effect the other way counts as inactive or inconclusive.
# Tests used:
# [1] = Human pregnane X receptor (PXR) small molecule agonists, qHTS cell viability counter screen (AID 1346977); also: nearly all actives have a fitted effect of over 50% in size
# How it was run: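 HepG2 cells stably carrying the PXR-Luc reporter are cultured with 5% charcoal-stripped FBS and treated with compounds for 24hr. CellTiter-Fluor is added at 23hr and fluorescence is read after 1hr.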
# [2] = Caspase-3/7 induction in HepG2 cells by small molecules, qHTS assay (AID 1346978); also: nearly all actives have a fitted effect of over 15% in size
# How it was run: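 Wild-type HepG2 cells (2,000/well) were settled 5 h at 37 C, 5% CO2, then exposed to compounds in DMSO for 17 h. Caspase-3/7 activity was read by luminescence 30 min after adding Caspase-Glo 3/7 reagent at room temperature.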
# [3] = Caspase-3/7 induction in CHO-K1 cells by small molecules, qHTS cell viability counter screen (AID 1346979); also: nearly all actives have a fitted effect of over 35% in size
# How it was run: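 Seeding: 1,500 CHO-K1 cells/well. Rest: 5hr, 37C. Treatment: compounds in DMSO, 16hr. Read: CellTiter-Fluor, 1hr, fluorescence.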
# [4] = Caspase-3/7 induction in CHO-K1 cells by small molecules, qHTS assay (AID 1346980); also: nearly all actives have a fitted effect of over 15% in size
# How it was run: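 Wild-type cells were seeded at 1,500 per well and settled 5 hr at 37 C, 5% CO2, then exposed to DMSO-dissolved compounds for 17 hr. Caspase-Glo 3/7 reagent was added, and luminescence was read after 30min at room temperature.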
# [5] = Caspase-3/7 induction in HepG2 cells by small molecules, qHTS cell viability counter screen (AID 1346981); also: series mostly up to about 92 µM; nearly all actives have a fitted effect of over 30% in size
# How it was run: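 Viability determined by CellTiter-Fluor fluorescence in HepG2 wells also used for the luminescent Caspase-Glo 3/7 read. Compounds were present for 16 hr at 37 C, 5% CO2 before reagent addition.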
# [6] = biological target: Nuclear receptor subfamily 1 group I member 2 (Homo sapiens) (UniProt O75469); assay: Human pregnane X receptor (PXR) small molecule agonists, qHTS assay (AID 1346982); also: nearly all actives have a fitted effect of over 35% in size; also: potency is read from the fitted curve at half-maximal effect
# Chain of Nuclear receptor subfamily 1 group I member 2 (Homo sapiens) (O75469 whole entry, looked up): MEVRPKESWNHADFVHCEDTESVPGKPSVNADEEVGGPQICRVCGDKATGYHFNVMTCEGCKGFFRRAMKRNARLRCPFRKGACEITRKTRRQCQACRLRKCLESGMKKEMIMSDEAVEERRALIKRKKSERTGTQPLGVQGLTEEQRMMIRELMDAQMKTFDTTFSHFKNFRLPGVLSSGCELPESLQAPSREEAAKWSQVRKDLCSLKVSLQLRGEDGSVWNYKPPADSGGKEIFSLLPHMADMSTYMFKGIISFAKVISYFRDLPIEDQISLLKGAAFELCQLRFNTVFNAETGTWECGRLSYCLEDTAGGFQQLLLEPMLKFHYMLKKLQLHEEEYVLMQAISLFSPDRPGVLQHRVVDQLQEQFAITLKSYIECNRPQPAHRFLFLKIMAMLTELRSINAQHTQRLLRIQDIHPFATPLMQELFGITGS
# How it was run: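 Compound-induced hPXR transactivation of a CYP3A4 luciferase reporter was scored in HepG2 PXR-Luc cells over 24 hr at 37 C, 5% CO2, by luminescence.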
# [7] = biological target: Acetylcholinesterase (Homo sapiens) (UniProt P22303); assay: Acetylcholinesterase (AChE) small molecule antagonists: colormetric cell-based qHTS assay (AID 1347395; calls by dose curve; also: nearly all actives have a fitted effect of over 30% in size; also: potency is read from the fitted curve at half-maximal effect)
# Chain of Acetylcholinesterase (Homo sapiens) (P22303 whole entry, looked up): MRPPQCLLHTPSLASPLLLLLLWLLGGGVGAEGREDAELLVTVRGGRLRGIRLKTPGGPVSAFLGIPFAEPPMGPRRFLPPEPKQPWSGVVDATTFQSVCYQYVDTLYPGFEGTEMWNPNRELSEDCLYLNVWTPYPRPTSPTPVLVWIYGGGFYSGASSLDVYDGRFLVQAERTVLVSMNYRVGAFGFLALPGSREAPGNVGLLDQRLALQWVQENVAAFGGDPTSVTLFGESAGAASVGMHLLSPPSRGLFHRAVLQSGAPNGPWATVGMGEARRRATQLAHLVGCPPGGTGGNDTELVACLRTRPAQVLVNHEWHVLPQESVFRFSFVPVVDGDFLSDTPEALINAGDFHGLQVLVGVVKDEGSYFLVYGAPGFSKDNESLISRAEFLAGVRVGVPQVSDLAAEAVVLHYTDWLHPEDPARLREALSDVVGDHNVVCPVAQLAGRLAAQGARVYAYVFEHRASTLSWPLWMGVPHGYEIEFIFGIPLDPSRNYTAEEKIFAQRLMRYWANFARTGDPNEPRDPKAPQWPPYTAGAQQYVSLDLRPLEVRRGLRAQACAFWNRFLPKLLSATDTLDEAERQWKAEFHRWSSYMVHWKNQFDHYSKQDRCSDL
# How it was run: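 Quantitative HTS in attached SH-SY5Y cells: 30 min compound exposure, then 90 min with acetylthiocholine and DTNB at 37 C; colour from thiocholine reports AChE activity.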
# [8] = biological target: Acetylcholinesterase (Homo sapiens) (UniProt P22303); assay: Acetylcholinesterase (AChE) small molecule antagonists: enzyme-based qHTS assay (AID 1347397; calls by dose curve; also: nearly all actives have a fitted effect of over 55% in size); conditions: Potency: AChE enzyme activity inhibition
# How it was run: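 Human recombinant acetylcholinesterase; substrate acetylthiocholine; thiocholine quantified with DTNB (colorimetric). Compound preincubation 30 min RT; reaction 10 min RT.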
# [9] = biological target: Acetylcholinesterase (Homo sapiens) (UniProt P22303); assay: Acetylcholinesterase (AChE) small molecule antagonists: fluorescence cell-based qHTS assay (AID 1347398; calls by dose curve; also: nearly all actives have a fitted effect of over 50% in size); conditions: Potency: AChE activity
# How it was run: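 Thiocholine generated from acetylthiocholine by SH-SY5Y cell AChE is detected with Thiolite Green (Ex/Em 490/520 nm) after 40 min at room temperature, following 30 min compound pretreatment at 37 C.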
# [10] = biological target: Acetylcholinesterase (Homo sapiens) (UniProt P22303); assay: Acetylcholinesterase (AChE) small molecule antagonists: enzyme-based qHTS assay with human liver microsomes (AID 1347399; calls by dose curve; also: nearly all actives have a fitted effect of over 60% in size); conditions: Potency: qHTS inhibition
# How it was run: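 Recombinant human AChE (50 mU/mL in the enzyme mix) and human liver microsomes (0.25 mg/mL final) were preincubated with compound and NADPH (0.25 mg/mL final) for 30 min at 37 C. Acetylthiocholine/DTNB was then added; thiocholine was read colorimetrically after 10 min at room temperature.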
# [11] = biological target: Cytochrome P450 2C19 (Homo sapiens) (UniProt P33261); assay: Cytochrome P450 Family 2 Subfamily C Member 19 (CYP2C19) small molecule antagonists: luciferase reporter qHTS assay (AID 1671197); also: nearly all actives have a fitted effect of over 65% in size; also: potency is read from the fitted curve at half-maximal effect
# Chain of Cytochrome P450 2C19 (Homo sapiens) (P33261 whole entry, looked up): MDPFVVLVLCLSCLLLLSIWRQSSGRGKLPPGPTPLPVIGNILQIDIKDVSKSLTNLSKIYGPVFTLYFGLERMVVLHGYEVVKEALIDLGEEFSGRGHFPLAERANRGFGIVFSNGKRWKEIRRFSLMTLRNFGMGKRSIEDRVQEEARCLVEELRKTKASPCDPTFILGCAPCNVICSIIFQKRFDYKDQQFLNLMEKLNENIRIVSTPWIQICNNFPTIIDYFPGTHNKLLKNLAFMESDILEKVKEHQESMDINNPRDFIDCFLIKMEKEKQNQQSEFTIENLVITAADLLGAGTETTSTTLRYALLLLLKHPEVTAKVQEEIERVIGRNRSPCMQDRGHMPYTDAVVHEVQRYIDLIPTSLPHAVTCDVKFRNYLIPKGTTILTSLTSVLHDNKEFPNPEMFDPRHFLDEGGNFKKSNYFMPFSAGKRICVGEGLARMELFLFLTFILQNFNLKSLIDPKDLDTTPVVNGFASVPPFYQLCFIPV
# How it was run: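 Light output is proportional to CYP2C19 activity: proluciferin substrate is converted to luciferin, then detected by a luciferin detection reagent that also stops the 1 h, 37C NADPH-driven reaction. Ketoconazole serves as positive control.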
# [12] = biological target: Cytochrome P450 2C9 (Homo sapiens) (UniProt P11712); assay: Cytochrome P450 Family 2 Subfamily C Member 9 (CYP2C9) small molecule antagonists: luciferase reporter qHTS assay (AID 1671198); also: nearly all actives have a fitted effect of over 50% in size; also: potency is read from the fitted curve at half-maximal effect
# Chain of Cytochrome P450 2C9 (Homo sapiens) (P11712 whole entry, looked up): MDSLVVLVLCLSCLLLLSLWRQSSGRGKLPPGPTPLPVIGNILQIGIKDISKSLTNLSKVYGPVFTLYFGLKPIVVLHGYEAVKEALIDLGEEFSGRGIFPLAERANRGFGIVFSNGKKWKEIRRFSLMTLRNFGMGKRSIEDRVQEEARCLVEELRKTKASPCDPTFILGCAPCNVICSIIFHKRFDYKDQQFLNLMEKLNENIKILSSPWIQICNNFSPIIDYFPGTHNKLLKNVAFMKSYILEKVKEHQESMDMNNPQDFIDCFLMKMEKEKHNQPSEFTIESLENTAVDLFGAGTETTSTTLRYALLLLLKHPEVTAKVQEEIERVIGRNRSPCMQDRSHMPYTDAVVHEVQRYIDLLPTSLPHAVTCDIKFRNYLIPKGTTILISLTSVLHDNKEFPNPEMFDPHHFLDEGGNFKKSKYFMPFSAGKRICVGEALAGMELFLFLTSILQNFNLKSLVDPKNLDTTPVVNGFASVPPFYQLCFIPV
# How it was run: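 CYP2C9 activity was measured with a P450-Glo proluciferin substrate. Enzyme–substrate mix was held with compound for 10 min at room temperature, then NADPH regeneration solution was added for 1 h at 37C. Luciferin product was read as luminescence.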
# [13] = biological target: Voltage-gated inwardly rectifying potassium channel KCNH2 (Homo sapiens) (UniProt Q12809); assay: Human Ether-a-go-go-Related Gene (hERG) channel small molecule antagonists: fluorescence cell-based qHTS assay (AID 1671200);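 also: hERG-expressing U2OS cells given a thallium stimulus after FluxOR II dye loading; series mostly up to about 77 µM; nearly all actives have a fitted effect of over 50% in size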
# Chain of Voltage-gated inwardly rectifying potassium channel KCNH2 (Homo sapiens) (Q12809 whole entry, looked up): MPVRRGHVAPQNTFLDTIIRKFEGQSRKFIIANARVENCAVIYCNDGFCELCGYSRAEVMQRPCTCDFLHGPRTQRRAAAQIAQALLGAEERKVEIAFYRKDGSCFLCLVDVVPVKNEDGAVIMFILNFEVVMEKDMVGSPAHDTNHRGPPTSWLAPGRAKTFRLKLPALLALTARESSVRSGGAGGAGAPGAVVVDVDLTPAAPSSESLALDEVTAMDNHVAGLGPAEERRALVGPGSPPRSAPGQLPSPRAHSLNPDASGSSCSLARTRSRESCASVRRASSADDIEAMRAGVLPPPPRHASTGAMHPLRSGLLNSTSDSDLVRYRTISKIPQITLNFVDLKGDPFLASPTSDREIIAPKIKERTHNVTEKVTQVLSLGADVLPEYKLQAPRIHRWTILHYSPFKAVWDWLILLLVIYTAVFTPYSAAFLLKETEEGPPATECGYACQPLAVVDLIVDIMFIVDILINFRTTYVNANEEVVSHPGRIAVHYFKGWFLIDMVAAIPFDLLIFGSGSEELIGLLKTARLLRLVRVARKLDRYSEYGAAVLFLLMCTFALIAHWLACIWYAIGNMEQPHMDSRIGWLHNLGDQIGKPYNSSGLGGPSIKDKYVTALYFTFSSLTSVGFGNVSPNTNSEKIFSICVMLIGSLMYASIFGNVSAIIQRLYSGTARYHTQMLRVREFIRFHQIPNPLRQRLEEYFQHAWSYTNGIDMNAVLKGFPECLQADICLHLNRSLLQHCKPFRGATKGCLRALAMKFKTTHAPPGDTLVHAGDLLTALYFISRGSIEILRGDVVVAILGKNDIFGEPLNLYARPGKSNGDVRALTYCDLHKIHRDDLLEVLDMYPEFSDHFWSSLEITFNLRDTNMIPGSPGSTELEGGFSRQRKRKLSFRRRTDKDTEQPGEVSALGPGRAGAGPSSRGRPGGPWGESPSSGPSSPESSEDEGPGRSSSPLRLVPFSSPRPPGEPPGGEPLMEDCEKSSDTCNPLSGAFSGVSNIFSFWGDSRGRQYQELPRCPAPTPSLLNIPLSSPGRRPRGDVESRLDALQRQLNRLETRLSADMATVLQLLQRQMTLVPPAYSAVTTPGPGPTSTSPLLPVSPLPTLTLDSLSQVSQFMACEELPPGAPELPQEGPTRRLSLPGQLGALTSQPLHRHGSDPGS
# How it was run: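 First, 1000 cells per well are seeded and cultured overnight at 37 C. Next, FluxOR II dye is loaded for 1 h at room temperature, protected from light. After 10 more minutes, stimulus is added and fluorescence is read.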
# [14] = biological target: Cytochrome P450 2D6 (Homo sapiens) (UniProt P10635); assay: Cytochrome P450 Family 2 Subfamily D Member 6 (CYP2D6) small molecule antagonists: luciferase reporter qHTS assay (AID 1671196); also: nearly all actives have a fitted effect of over 50% in size; also: potency is read from the fitted curve at half-maximal effect
# Chain of Cytochrome P450 2D6 (Homo sapiens) (P10635 whole entry, looked up): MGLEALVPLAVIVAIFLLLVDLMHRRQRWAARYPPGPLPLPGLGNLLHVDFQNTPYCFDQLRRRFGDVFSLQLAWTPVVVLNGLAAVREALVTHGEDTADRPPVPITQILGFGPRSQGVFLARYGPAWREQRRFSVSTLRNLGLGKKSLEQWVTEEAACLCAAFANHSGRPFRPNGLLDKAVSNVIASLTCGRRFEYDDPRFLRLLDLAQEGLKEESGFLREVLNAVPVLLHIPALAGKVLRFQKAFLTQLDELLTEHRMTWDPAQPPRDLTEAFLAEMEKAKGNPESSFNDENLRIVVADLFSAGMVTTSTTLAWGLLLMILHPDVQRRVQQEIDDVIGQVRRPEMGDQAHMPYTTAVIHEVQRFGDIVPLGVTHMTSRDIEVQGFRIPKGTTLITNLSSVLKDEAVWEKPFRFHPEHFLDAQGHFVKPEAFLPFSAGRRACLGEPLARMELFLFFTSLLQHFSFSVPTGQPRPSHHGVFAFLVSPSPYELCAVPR
# How it was run: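 Each well received CYP2D6 with its proluciferin substrate and chemical, sat 10 min, then got NADPH regeneration solution for 1 h at room temperature. Luminescence in RLU served as the activity measure.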
# [15] = biological target: Cytochrome P450 3A4 (Homo sapiens) (UniProt P08684); assay: Cytochrome P450 Family 3 Subfamily A Member 4 (CYP3A4) small molecule antagonists: luciferase reporter qHTS assay (AID 1671201); also: nearly all actives have a fitted effect of over 50% in size; also: potency is read from the fitted curve at half-maximal effect
# Chain of Cytochrome P450 3A4 (Homo sapiens) (P08684 whole entry, looked up): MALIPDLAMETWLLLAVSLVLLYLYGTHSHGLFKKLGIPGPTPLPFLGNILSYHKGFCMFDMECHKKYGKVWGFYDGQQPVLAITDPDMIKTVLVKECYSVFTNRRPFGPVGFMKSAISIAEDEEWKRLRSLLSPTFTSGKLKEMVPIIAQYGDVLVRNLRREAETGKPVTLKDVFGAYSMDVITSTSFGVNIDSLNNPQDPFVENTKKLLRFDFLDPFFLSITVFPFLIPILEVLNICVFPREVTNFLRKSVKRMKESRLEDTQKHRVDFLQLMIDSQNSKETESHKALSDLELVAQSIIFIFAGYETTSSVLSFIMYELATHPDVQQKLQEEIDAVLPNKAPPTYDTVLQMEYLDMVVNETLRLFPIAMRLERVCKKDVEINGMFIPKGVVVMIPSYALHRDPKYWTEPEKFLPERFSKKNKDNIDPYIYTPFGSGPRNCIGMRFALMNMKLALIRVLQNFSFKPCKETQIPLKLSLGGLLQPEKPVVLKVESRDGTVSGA
# How it was run: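 Enzyme and proluciferin substrate are mixed with test chemicals for 10 min, then NADPH regeneration system drives turnover for 1 h at room temperature. A detection reagent halts the reaction; luminescence after 20 min gives relative activity.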
# [16] = biological target: Cytochrome P450 1A2 (Homo sapiens) (UniProt P05177); assay: Cytochrome P450 Family 1 Subfamily A Member 2 (CYP1A2) small molecule antagonists: luciferase reporter qHTS assay (AID 1671199); also: nearly all actives have a fitted effect of over 50% in size; also: potency is read from the fitted curve at half-maximal effect
# Chain of Cytochrome P450 1A2 (Homo sapiens) (P05177 whole entry, looked up): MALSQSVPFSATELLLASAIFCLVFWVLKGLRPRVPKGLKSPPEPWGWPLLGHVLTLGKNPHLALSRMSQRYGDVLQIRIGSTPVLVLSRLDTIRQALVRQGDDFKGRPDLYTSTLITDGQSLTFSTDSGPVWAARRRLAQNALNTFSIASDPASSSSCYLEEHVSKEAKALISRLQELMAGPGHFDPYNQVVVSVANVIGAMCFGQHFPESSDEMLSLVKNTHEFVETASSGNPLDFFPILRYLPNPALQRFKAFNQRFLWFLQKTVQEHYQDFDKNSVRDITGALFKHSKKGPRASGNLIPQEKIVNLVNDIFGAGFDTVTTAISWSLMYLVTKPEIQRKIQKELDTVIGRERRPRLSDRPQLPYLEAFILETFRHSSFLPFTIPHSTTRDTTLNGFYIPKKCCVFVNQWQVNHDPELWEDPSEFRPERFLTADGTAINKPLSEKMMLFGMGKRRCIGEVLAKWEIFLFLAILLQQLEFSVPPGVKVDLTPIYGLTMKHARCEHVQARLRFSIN
# How it was run: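 Enzymatic CYP1A2 assay, human, luminescent: 10 min compound–enzyme–substrate preincubation, 1 h NADPH-dependent turnover, 20 min detection step, room temperature throughout. Reduced light indicates lower CYP1A2 activity.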
SMILES,Potency [1],Potency [2],Potency [3],Potency [4],Potency [5],Potency [6],Potency [7],Potency [8],Potency [9],Potency [10],Potency [11],Potency [12],Potency [13],Potency [14],Potency [15],Potency [16]
OC(c1ccc(F)cc1)(c1cncnc1)c1ccccc1Cl (stereo not drawn),inactive,inactive,inactive,inactive,inactive,30.6 µM (active),inactive,inactive,inactive,inactive,3.99 µM (active),20 µM (active),inactive,,,
NC(=S)C(N)=S,inactive,inactive,inactive,inactive,inactive,inactive,inactive,inactive,inactive,inactive,,79.6 µM (active),inactive,71 µM (active),,
COc1ncc(F)c2nc(S(=O)(=O)Nc3c(F)cccc3F)nn12,inactive,inactive,inactive,inactive,inactive,inactive,inactive,inactive,inactive,inactive,,22.6 µM (active),inactive,inactive,inactive,
Cc1coc2c1CCC(C)C2 (stereo not drawn),inactive,inactive,inactive,inactive,inactive,17.8 µM (active),inactive,inactive,inactive,inactive,73.4 µM (active),,inactive,,29.2 µM (active),
Cc1ncc(CNC(=O)N(CCCl)N=O)c(N)n1,inactive,inactive,inactive,inactive,inactive,inactive,inactive,inactive,inactive,inactive,,,inactive,inactive,inactive,
CNC(=O)N(C)c1nc2ccccc2s1,inactive,inactive,inactive,inactive,inactive,30.6 µM (active),inactive,inactive,inactive,inactive,39.9 µM (active),39.9 µM (active),inactive,,,
CC(=O)C(Cl)Cl,inactive,inactive,inactive,inactive,inactive,inactive,inactive,inactive,inactive,inactive,,inactive,inactive,inactive,inactive,inactive
ClC(Br)Br,inactive,inactive,inactive,inactive,inactive,inactive,inactive,inactive,inactive,inactive,,inactive,inactive,inactive,inactive,inactive
COc1cc(OC)nc(NC(=O)NS(=O)(=O)c2ncccc2OCC(F)(F)F)n1,inactive,inactive,inactive,inactive,inactive,inactive,inactive,inactive,inactive,inactive,,,inactive,inactive,inactive,
O=[N+]([O-])c1ccc(CBr)cc1,inactive,inactive,inactive,inactive,inactive,inactive,inactive,inactive,inactive,inactive,,inactive,inactive,inactive,inactive,
O=C(Cc1ccccc1)OCc1ccccc1,inactive,inactive,inactive,inactive,inactive,inactive,inactive,inactive,inactive,inactive,10.1 µM (active),,inactive,,inactive,18 µM (active)
N#Cc1c(Cl)cccc1Cl,inactive,inactive,inactive,inactive,inactive,inactive,inactive,inactive,inactive,inactive,,inactive,inactive,inactive,inactive,
CC(Oc1ccc(Oc2ncc(C(F)(F)F)cc2Cl)cc1)C(=O)O (stereo not drawn),inactive,inactive,inactive,inactive,inactive,inactive,inactive,inactive,inactive,inactive,,35.6 µM (active),inactive,71 µM (active),inactive,39.9 µM (active)
Cc1ccccc1CO[C@@H]1C[C@@]2(C(C)C)CC[C@]1(C)O2,inactive,inactive,inactive,inactive,inactive,inactive,inactive,inactive,inactive,inactive,5.64 µM (active),22.4 µM (active),inactive,,,
CCC(=O)c1ccccc1,inactive,inactive,inactive,inactive,inactive,inactive,inactive,inactive,inactive,inactive,,inactive,inactive,inactive,inactive,inactive
CC1(C)C(=O)NC(=O)NC1=O,inactive,inactive,inactive,inactive,inactive,inactive,inactive,inactive,inactive,inactive,,inactive,inactive,inactive,inactive,35.6 µM (active)
C[N+](=O)[O-],inactive,inactive,inactive,inactive,inactive,inactive,inactive,inactive,inactive,inactive,,inactive,inactive,inactive,,
CN(N=O)C(N)=O,inactive,inactive,inactive,inactive,inactive,inactive,inactive,inactive,inactive,inactive,,inactive,inactive,inactive,inactive,inactive
CC(COc1ccc(Oc2ccccc2)cc1)Oc1ccccn1 (stereo not drawn),inactive,inactive,inactive,inactive,inactive,17.2 µM (active),inactive,inactive,inactive,inactive,,15.9 µM (active),,inactive,inactive,15.9 µM (active)
CC(C)[N+](=O)[O-],inactive,inactive,inactive,inactive,inactive,inactive,inactive,inactive,inactive,inactive,,inactive,inactive,inactive,inactive,
COC(=O)c1c(C(F)F)nc(C(F)(F)F)c(C2=NCCS2)c1CC(C)C,inactive,inactive,inactive,inactive,inactive,0.77 µM (active),inactive,inactive,inactive,inactive,,35.6 µM (active),inactive,,2 µM (active),0.356 µM (active)
O=[N+]([O-])c1cccc2cccnc12,inactive,inactive,inactive,inactive,inactive,35.3 µM (active),inactive,inactive,,inactive,,inactive,inactive,inactive,inactive,36.5 µM (active)
CCCSP(=S)(OCC)Oc1ccc(Cl)cc1Cl (stereo not drawn),inactive,inactive,inactive,inactive,inactive,30.6 µM (active),inactive,inactive,,inactive,,2 µM (active),inactive,,2.83 µM (active),11.2 µM (active)
BrCCCCCCBr,inactive,inactive,inactive,inactive,inactive,inactive,63.3 µM (active),inactive,,inactive,,,inactive,inactive,,
CNNC,inactive,inactive,inactive,inactive,inactive,inactive,inactive,inactive,,inactive,inactive,inactive,inactive,65.4 µM (active),,
CNC(=O)Oc1ccccc1C1OCCO1,inactive,inactive,inactive,inactive,inactive,inactive,inactive,inactive,,inactive,inactive,,inactive,,inactive,25.1 µM (active)
[Cl][Sn]([Cl])([Cl])[Cl],inactive,inactive,inactive,inactive,inactive,inactive,inactive,inactive,,inactive,81.5 µM (active),,inactive,inactive,inactive,32.4 µM (active)
CCOc1nc(C(Cl)(Cl)Cl)ns1,inactive,inactive,inactive,inactive,inactive,inactive,inactive,inactive,,inactive,inactive,,inactive,inactive,inactive,
